Source: ChEMBL document CHEMBL3988442, “University of Dundee, Small-Polar-MMV Screening Library” (2021)
In all, about 38,000 compounds went through this assay and about 1,200 (3.2%) showed an effect of 50% or more. The median lay at about -58%. Shown is part of a subset that was picked to be rich in strong results.

System: Plasmodium falciparum
Test: Calibr Malaria Delayed Death Assay SOP
Format: functional, organism-based
Parameters: scale not given: in the data most compounds retested in dose-response had high values
Conditions: concentration 4.99e-06 (unit not given; other assays of the set use mol/L)

Row | Structure (SMILES) | Percent Effect
1 | Cc1ccc(C)c(S(=O)(=O)N2CCN(C)C3(CCC(=O)N(C)CC3)C2)c1 (centres undefined) | -116.8%
2 | Cc1nc(C)c(CNCC2CCCn3ccnc32)s1 (centres undefined) | -88.04%
3 | Cl.O=C1CC2(CCCNC2)C(=O)N1Cc1ccc(F)cc1 (centres undefined) | -29.07%
4 | CCN(C(=O)CN1CCn2c(C)nnc2C1)C1=CCCCC1 | 8.289%
5 | FC1(F)CCN(c2ccccc2)CC12CCN(c1ncccn1)C2 (centres undefined) | -152.8%
6 | CN(C)S(=O)(=O)N1CC[C@]2(O)CCN(CCc3cccc(F)c3)C[C@@H]2C1 | 52.04%
7 | Cc1nc2cc(NCc3cnn(C)c3)ccc2n1C | -142.2%
8 | COc1cccc(CNCc2ccc(F)cc2Cl)c1O | 78.71%
9 | Cn1cccc1C(O)CNC(=O)COc1ccccc1F (centres undefined) | -31.9%
10 | CC(C)[C@@H]1CN(C(=O)CN(C)Cc2ccccc2)C[C@H]1C(=O)O | -22.97%
11 | CC(NCc1ccc(C(C)(C)C)cc1)c1ccc(S(C)(=O)=O)cc1 (centres undefined) | -13.51%
12 | Cc1nc(CN2CCCCC2Cn2cccn2)nc2ccccc12 (centres undefined) | 70.28%
13 | Cc1cc(CN2CCC3(CC2)CC(Nc2ncccn2)CO3)nn1C.O=C(O)C(F)(F)F (centres undefined) | -11.8%
14 | Cn1cnnc1C1CCCN1C(=O)Nc1cccc(OC(F)F)c1 (centres undefined) | -73.45%
15 | CC(C)N1CCC(CNC(=O)COc2ccc(F)cc2F)C1 (centres undefined) | 52.83%
16 | CCN1CCN(Cc2c(C3CCCC3)[nH]c3ncccc23)CC1 | -34.79%
17 | CCN(CC)C(=O)c1ccc(-n2ncc(C#N)c2N)cc1 | -24.17%
18 | COc1ccccc1OC1CCN(Cc2ccc(N(C)C)nc2)CC1 | -79.91%
19 | COc1ccc(S(=O)(=O)N2CCC(Cn3ccnc3)CC2)cc1 | -82.14%
20 | Cn1ccc2ccc(C(=O)N3CCN(C(=O)OC(C)(C)C)CC3)cc21 | 4.042%
21 | C=C(C)CN1CCC(NC(=O)Nc2ccc(F)c(C(N)=O)c2)CC1 | -90.89%
22 | CCCc1nnc(N2CCC3(CC2)CN(C)C(=O)O3)o1 | -93.43%

Row | Structure (SMILES) | Percent Effect
23 | COc1ccc(-c2cnc(NC(C)=O)[nH]2)cc1 | -138%
24 | CCC(CNC(=O)CNC(C)=O)Oc1cccc(F)c1 (centres undefined) | 84.82%
25 | CCOCC(O)CN1CCN(C(=O)Cc2ccccc2Cl)CC1 (centres undefined) | -127.6%
26 | COc1ccc(CN(CCC#N)CCN2CCOCC2)cc1OC | -48.91%
27 | CNC(=O)[C@@]12CCC3(CCN(S(=O)(=O)C4CC4)CC3)[C@@H]1CN(C(C)=O)C2 | -121.6%
28 | CC(C)C[C@H](N)C(=O)N1CCSc2ccccc2C1.Cl | 47.22%
29 | CC(Cn1cccn1)NCc1nc(-c2cccs2)no1 (centres undefined) | -237.8%
30 | CCN1CC2(CC1=O)CN(C(C)=O)CCN(C(=O)NC)C2 (centres undefined) | -42.52%
31 | Cc1sc2nc(C(F)(F)F)nc(N3CCCN(C)CC3)c2c1C | 75.15%
32 | C[C@@H]1CN(C(=O)C2CCS(=O)(=O)CC2)CC[C@@]1(O)C1CCOCC1 | 70.51%
33 | O=C(NCCCn1ccnc1)c1cccnc1OCC(F)(F)F | -158.9%
34 | Cc1cccc(CN(Cc2ccccc2)Cc2nccs2)n1 | -42.32%
35 | Cc1ncsc1C(=O)OCC1CCN(c2ccccc2)C1 (centres undefined) | 9.637%
36 | Cc1cc(C)n(CC(C)NCCn2nc(C)c(Cl)c2C)n1 (centres undefined) | -54.04%
37 | O=S(=O)(NCCN1CCCCC1Cn1cncn1)c1ccccc1 (centres undefined) | -173.3%
38 | c1cncc(-c2nc3c(c(NCC4(c5ccncc5)CC4)n2)CCC3)c1 | -35.93%
39 | CCc1cnc2c(c1NCc1ccc(OC)cc1)c(=O)n(C)c(=O)n2C | -5.547%
40 | O=C(CCc1ccccc1)NCC1CCN(Cc2ccccc2)CC1 | 43.31%
41 | CC(C)(C)C(=O)N1C[C@H](c2ccsc2)[C@H]2CN(Cc3cccs3)CC[C@H]21.Cl | 27.72%
42 | CCN1CCN(c2ccc(F)cc2C(C)NCc2ccncc2)CC1 (centres undefined) | 71.8%
43 | COC(=O)CCCC(=O)N1CCCCC1c1ccc(F)cc1 (centres undefined) | -184.4%
44 | O=C(C1CC1)N1CCCN(c2ncnc3c2CCNCC3)CC1 | -49.17%

Row | Structure (SMILES) | Percent Effect
45 | CNC(=O)CNC(=O)Nc1cc(-c2ccccc2)ns1 | -97.73%
46 | NCC1(c2cccc(C(F)(F)F)c2)CCCCC1 | -1.273%
47 | Cc1cscc1-c1nc(C2CCOC2)no1 (centres undefined) | -27.07%
48 | CCC(=O)N1CCCC1c1csc(Nc2cnccn2)n1 (centres undefined) | -46.83%
49 | N#CCCN(Cc1cccnc1)C(=O)c1ccn(-c2ccccc2)n1 | -29.34%
50 | C[C@H](NC(=O)OC(C)(C)C)c1nnc(S(=O)(=O)Cc2cccc(F)c2)o1 | -198.9%
51 | O=C(c1cnccn1)N1C[C@@H]2CC[C@H](C1)N(S(=O)(=O)c1cccnc1)C2 | -81.69%
52 | Cc1ccc(-n2ncc(C(=O)N(C)C3CCN(C)CC3)c2N)cc1C | -13.94%
53 | Cc1nc(C2CCCNC2)cc(N(Cc2nccn2C)C2CC2)n1 (centres undefined) | 7.981%
54 | O=C(c1ccccn1)N1CCc2ncnc(-c3ccncc3)c2CC1 | -17.27%
55 | N#Cc1ccccc1CN1CCc2sccc2C1 | -109.2%
56 | c1ccc(-c2cc(CN3C[C@@H]4CC[C@H](C3)N(CC3CCC3)C4)on2)cc1 | 88.08%
57 | Cc1ncncc1C(=O)N1CCOC(c2nc(C(C)C)n[nH]2)C1 (centres undefined) | -146.2%
58 | Cc1ccc(CN(CCN(C)C)Cc2nc3ccccc3[nH]2)s1 | 60.93%
59 | CS(=O)(=O)NC[C@H]1Cn2c(-c3ccc(Cl)cc3)cnc2CO1 | 56.68%
60 | CC(C)CN1C(=O)C2(CCN(Cc3ccsc3)C2)c2ccccc21.O=C(O)C(F)(F)F (centres undefined) | -33.32%
61 | CC(=O)N1CCCC(C(=O)NCCc2csc(-c3ccncc3)n2)C1 (centres undefined) | -77.87%
62 | CCNC(=O)CCN1CCCC1c1cccc2c1OCCO2 (centres undefined) | 51.42%
63 | CC(C)COCCC(=O)NCCC(=O)N1CCN(c2ccccn2)CC1 | -146.7%
64 | Cc1nn(C)c2nc(N3CCNC(=O)C3Cc3ccccc3)sc12 (centres undefined) | -89.32%
